Source: PubChem (National Center for Advancing Translational Sciences (NCATS))
Compounds with a hit are over-represented: about 6% of the library has one in this group of screens.
D3 ag: agonists of human D3 dopamine receptor; hit rate 0.58% among 410,000; D3R DiscoveRx beta-arrestin cells, luminescence, 90 min; max activation, %; P35462; in the data active = max activation above about 30%; note: 0% is about no effect
Target sequence (P35462 whole entry, looked up): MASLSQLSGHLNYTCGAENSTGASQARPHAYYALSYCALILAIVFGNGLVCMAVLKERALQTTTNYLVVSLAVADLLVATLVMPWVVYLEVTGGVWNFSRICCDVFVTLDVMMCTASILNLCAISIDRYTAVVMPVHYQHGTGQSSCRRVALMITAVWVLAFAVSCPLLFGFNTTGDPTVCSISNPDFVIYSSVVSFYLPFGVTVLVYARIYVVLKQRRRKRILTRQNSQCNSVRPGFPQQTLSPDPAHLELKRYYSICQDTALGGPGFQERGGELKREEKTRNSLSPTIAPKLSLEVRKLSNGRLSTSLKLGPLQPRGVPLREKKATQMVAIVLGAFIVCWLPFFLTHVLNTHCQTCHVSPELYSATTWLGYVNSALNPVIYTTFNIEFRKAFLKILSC
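Cells at 1500/well, incubated overnight, then treated with pinned compounds (dopamine as control) for 90 min at 37 degrees C. DiscoveRx reagent added for 30 - 60 minutes at room temperature; luminescence read.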
D1 potentiator: potentiators of human D1 dopamine receptor; AID 504651; P21728; HEK293 TREx D1 cells, calcium flux, dopamine EC20 potentiation; hit rate 0.036% among 360,000; potentiation, % at 10 µM; in the data active = potentiation above about 30%; note: 0% is about no effect
D1 antag: human D1 dopamine receptor antagonism; P21728; HEK293 TREx D1 cells, calcium flux, dopamine EC80; hits give low values; activity change, negative = inhibition, % at 10 µM; hit rate 3.2% among 360,000; AID 504652; in the data active = activity change below about -30%; note: % is set by controls: 0 for no effect and ±100 for the full control effect
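Tetracycline-induced HEK293 Trex D1 cells, force-coupled to calcium, dye-loaded; compounds added and read 180 s, then EC80 dopamine added and calcium flux tracked kinetically another 180 s.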
BCR signal inh: blocks chronic active B-cell receptor signaling; AID 493014; Potency, µM (top dose mostly 46.1 µM), for the others: at the highest dose activity change, negative = inhibition, most hits filed as inhibitors; ABC-DLBCL IkBa-CBG/CBR reporter, luminescence ratio, 4 h; hit rate 0.05% among 340,000; active = well fitted inhibition curve with a large enough effect in the signal ratio, with a control signal flat, not every such curve was filed as active; inconclusive = small, poorly fitted or top-dose-only effect, or effect the other way, or a change in a side signal; the % refers to the signal ratio;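 note: potency is the fitted concentration of half-maximal effect; plate controls were basal doxycycline-induced cells for no effect and cells given 10 µM MG132 for full effect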
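Cell line TMD8 (human ABC DLBCL), stably expressing tet-inducible CBG68-IkBa fusion and CBR; IMDM/0.5% FBS; cpd up to 46 uM; dox induction, 4 h, 37C/5% CO2; dual luminescence; green/red ratio; MG132 control.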
DRD3 antagonist: D3 dopamine receptor (human) antagonism; P35462; D3R cells, DiscoveRx beta-arrestin luminescence, antagonist mode; hits give low values; max response, negative = inhibition, %; hit rate 2.5% among 360,000; in the data active = max response below about -50%; inconclusive = no clear call, values can overlap the other calls; note: % is set by controls: 0 for no effect and ±100 for the full control effect
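Cells plated overnight at 1500 cells/well, then exposed to library compounds with dopamine controls for 90 minutes at 37 degrees C. DiscoveRx reagent added for 30–60 minutes at room temperature; luminescence read, quantitative HTS format.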
D1 agonist: human D1 receptor agonism. HEK293 T-REx D1 cells, calcium flux, agonist mode. activation, % at 2 µM. hit rate 1% among 360,000; in the data active = activation above about 30%; note: 0% is about no effect
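Inducible HEK293 T-REx D1 cells, force-coupled to calcium signalling, were plated at 4000 cells/well with tetracycline and held overnight at 30 C. After no-wash calcium dye loading, compound-evoked calcium rise over 180 s flagged agonists.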
An asterisk follows results filed as active; ? = inconclusive; nt = no result given.

SMILES | D3 ag | D1 potentiator | D1 antag | BCR signal inh | DRD3 antagonist | D1 agonist
CCOC(=O)C(NC(=O)CCl)(Nc1sc(C)c(CC)c1C#N)C(F)(F)F (stereo unspecified) | 2 | 0 | 6 | ? | -4 | 2
O=C(Nc1ccn(CCCNCCN2CCOCC2)c(=O)n1)OCc1ccccc1 | -34 | nt | nt | nt | -16 | nt
CCOC(=O)C1CCN(C(=O)CN2C(=O)c3ccccc3S2(=O)=O)CC1 | -6 | -2 | 1 | ? | -15 | 4
CCNC(=S)NCCN1CCCCC1 | -3 | -12 | -4 | -6% | -8 | 4
CC(=O)c1cccc(NC(=O)c2cccn2-c2nnc(N3CCCCC3)s2)c1 | -25 | -2 | -22 | nt | nt | 4
CN(C)CCNc1ncnc2c1cnn2-c1ccc(Cl)cc1 | -4 | nt | 0 | ? | -64* | 33*
O=C(NC1=C(Nc2ccc(Cl)cc2)C(=O)c2ccccc2C1=O)c1ccccc1 | 2 | 3 | 14 | ? | -30 | 0
COc1ccc(N2CCN(S(=O)(=O)c3ccc4c(c3)C(C(C)C)C(=O)N4)CC2)cc1 (stereo unspecified) | -2 | -4 | -8 | nt | nt | 14
COc1cc(F)ccc1-c1cc(C(=O)NCc2cc(C(F)(F)F)cc(C(F)(F)F)c2)[nH]n1 | -1 | nt | nt | nt | 2 | nt
CCOc1ccc(-n2c(=O)c3c(C)c(C)sc3n(CC(=O)Nc3ccc(CC)cc3)c2=O)cc1 | 12 | 1 | -12 | nt | nt | 3
O=C(NC1CCCCCC1)C(=O)NC1CCCC1 | -2 | -1 | -33* | ? | -18 | 5
FC(F)(F)c1cccc(N2CCN(C3CC4CCC3C4)CC2)c1 (stereo unspecified) | -1 | -15 | 0 | 6% | -23 | 5
O=C(CC[C@H]1O[C@@H](n2ccc(=O)[nH]c2=O)[C@H](O)[C@@H]1O)N[C@H](Cc1ccccc1)C(=O)NCCCc1ccccc1 | -11 | nt | nt | nt | -6 | nt
Cc1ccc(C)c(S(=O)(=O)c2nnn3c2nc(NC(C)C)c2sccc23)c1 | 6 | -7 | -60* | nt | nt | 1
CCCCN(C)Cc1cc(=O)oc2cc3c(cc12)CCCC3 | -47 | 3 | 1 | 4% | -91* | 3
CCC(C)(C)n1nnnc1C(c1cc2ccc(OC)cc2[nH]c1=O)N1CCN(C2CCCCC2)CC1 (stereo unspecified) | -24 | 4 | -4 | -5% | -64* | 3
CC1CN(CCOCCSc2ccc(Cl)cc2)CC(C)O1 (stereo unspecified) | -7 | -7 | -24 | -4% | -64* | 1
COc1ccccc1CN1COc2ccc3c(C)cc(=O)oc3c2C1 | -13 | 1 | 2 | nt | nt | 0
CC(=O)N[C@@H](CC(=O)N[C@@H](CCC(=O)O)C(=O)O)C(=O)O | -6 | nt | nt | nt | nt | nt
CC1(C(=O)NS(=O)(=O)c2cccc(Cl)c2)CCN1C(=O)Cc1ccsc1 (stereo unspecified) | 0 | nt | nt | nt | 12 | nt
COc1ccc(NCc2cc3cc4c(cc3n(CC(=O)Nc3cccc(F)c3)c2=O)OCO4)cc1 | -7 | 4 | -5 | nt | nt | 153*
Cc1ccc(C(=O)c2cc([N+](=O)[O-])ccc2N2CCCCC2)cc1 | -8 | 2 | -6 | 23µM* | -65* | 2
Cc1cccc(/C=N/NC(=O)c2ccc(NC(=O)c3ccc(Cl)cc3)cc2)n1 | -2 | -12 | -83* | 3% | ? | 2
N#Cc1c(NC(=O)CCN2C(=O)c3ccccc3C2=O)oc(-c2ccccc2)c1-c1ccccc1 | -6 | 0 | 11 | 0% | -85* | 2
Cc1ccc(CN(C)C(=O)c2ccc(S(=O)(=O)N(C)c3ccccc3)cc2)o1 | 1 | -4 | -26 | -7% | -1 | 5
O=C1C2C(C(=O)N1/N=C/c1cc(Br)cc([N+](=O)[O-])c1O)C1C=CC2C12CC2 (stereo unspecified) | -30 | 1 | -31* | 10% | -70* | 5
COc1ccc2c(c1)-c1c(sn(-c3ccc(OC)c(OC)c3)c1=S)C(C)(C)N2 | -3 | 6 | 3 | -5% | -59* | -1
COC(=O)c1ccc2c(c1)C(=O)/C(=C/c1ccc(O)cc1)O2 | 2 | -4 | 2 | -1% | 11 | 88*
